# According to PubChem BioAssay:
# Where “and” joins values, the source holds several entries; their conditions need not be identical. Equal entries are not always repeated. Calls of active or inactive are those of the source.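 The calls were made as follows, unless noted: active = normalized viability below 100% at a tested concentration; inactive = the rest.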
# What was measured:
# [1] = P. berghei load reduction in hepatocytes – cell-based, HepG2, luciferase luminescence, HepG2 viability, primary screen (AID 624349; in the data active = parasite load remaining mostly below about 12%, no sharp cut-off; inactive = mostly above about 10%;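 also: 100% = mean of DMSO negative control wells on the same plate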); conditions: P. berghei liver stage in HepG2, luciferase luminescence, concentration not given here; parasite load remaining: stronger effect = lower value; viability: measured here: HepG2 viability without parasites
# [2] = signal quenchers or enhancers, Cy5 substrate/SSB – biochemical, NIH Clinical Collection, E. coli SSB, artefact control for HCV NS3 helicase inhibitor project (AID 743268; call rule not given here); conditions: Cy5-oligo bound E. coli SSB, fluorescence interference
# [3] = test system: Hepatitis C virus NS3 helicase; experiment: blockers of NS3h binding to DNA – biochemical, fluorescence polarization, NIH Clinical Collection, primary screen (AID 743270; call rule not given here); conditions: NS3 helicase binding to Cy5-dT15 DNA, stronger effect = higher value, concentration not given here
# [4] = molecular target: Single-stranded DNA-binding protein (Escherichia coli (strain K12)) (UniProt P0AGE0); experiment: SSB-ssDNA binding inhibitors – biochemical, fluorescence polarization, NIH Clinical Collection, counter-screen for HCV NS3 helicase inhibitor project (AID 743271; in the data active = inhibition above about 28%); conditions: E. coli SSB-DNA binding, stronger effect = higher value, concentration not given here
# [5] = compounds distorting NS3 helicase fluorescence signal – biochemical, NIH Clinical Collection, artefact control for HCV NS3 helicase inhibitor project (AID 743272; call rule not given here;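 also: HCV NS3 helicase with a Cy5 labelled single stranded DNA probe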); conditions: fluorescence interference counterscreen, HCV NS3 helicase assay; stronger effect = lower value
# [6] = modulation of C. elegans fzo-1 (AID 1259413; call rule not given here;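 also: fzo-1 mutant C. elegans worms in liquid wells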); conditions: C. elegans fzo-1 modulator screen, mean read-out; stronger effect = higher value
# [7] = EMT-state selective cytotoxicity in co-culture – imaging, PC-3E GFP, TEM4-18 mCherry, primary screen (AID 1345086;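 active = compounds killing one labelled cell type while sparing the other, by normalised counts and ratio limits, not self-fluorescent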;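 also: cells exposed to compound for 72 h before imaging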;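 as to red/green cell ratio (normalised): normalised mesenchymal count divided by normalised epithelial count so high means epithelial killing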); conditions: PC-3E GFP / TEM4-18 mCherry co-culture, imaging cell counts, at 1 µM
# [8] = viability loss with induced miR-34 in A549 – imaging, A549 dox-inducible miR-34, nuclei and caspase counts, primary screen (AID 1347080;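 active = compounds whose cell count with miR-34 switched on is under 0.7 times the count with it off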); conditions: A549 miR-34 inducible, Hoechst nuclei count, 48 h
# [9] = MELAS cybrid and Rieske KO viability enhancers – cell-based, MELAS cybrids, Rieske KO mouse fibroblasts, CellTiter-Glo, primary screen (AID 1508586;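 active = mean z-score across replicates of 1.96 or higher in either the MELAS or the Rieske mutant cell line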;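 also: z relative to plate mean and SD of compound and empty wells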); conditions: low glucose
# [10] = drug combination growth inhibition, ovarian cancer – cell-based, oncology-focused library, rucaparib conditional, profiling panel (AID 1508598); conditions: patient-derived ovarian cancer cells, CellTiter-Glo viability, 144 h, stronger effect = lower value
# [11] = molecular target: NAD(+) hydrolase SARM1 (Homo sapiens) (UniProt Q6SZW1); experiment: blocking NAD cleavage by SARM1 SAM-TIR – cell lysate, NAD-Glo luminescence (AID 1508614;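 active = compound whose remaining NAD level is above about 45 nM, limit read from the data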;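 also: higher remaining NAD means stronger inhibition of SARM1 NADase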); conditions: SAM-TIR HEK293T lysate NADase, at 1 µM, stronger effect = higher value
# [12] = galactose survival enhancers in mitochondrial complex I cybrids – cell-based, galactose medium, ATP luminescence, primary screen (AID 1645843;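 active = z-score of at least 1.8 in each of two replicates, scored against plate mean and spread of sample wells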;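 also: positive z means more ATP and so rescue of galactose-driven cybrid death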); conditions: complex I mutant cybrid cells, 72 h, stronger effect = higher value
# F380Y = experiment: BK channel mutant inhibitors and activators – cell-based, U2OS BacMam, thallium flux, beta subunits, selectivity assay, profiling panel (AID 1259406;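 active = thallium flux through the channel raised or lowered by more than 3 SD from vehicle-only wells, actives on both sides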;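 also: initial slope of Thallos dye fluorescence rise after thallium is added; log ratio against the mean of 0.3% DMSO vehicle wells on the same plate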); conditions: U2OS BacMam BK variants, at 30 µM
# F380Y/beta2Delta = experiment: as above; conditions: U2OS BacMam BK variants, at 30 µM
# [13] = molecular target: Calcium-activated potassium channel subunit alpha-1 (Homo sapiens) + Leucine-rich repeat-containing protein 26 (Homo sapiens) (UniProt Q12791+Q2I0M4); experiment: as above; conditions: U2OS BacMam BK variants, F380Y/Slo1WT/gamma1, at 30 µM
# R275C = experiment: as above; conditions: U2OS BacMam BK variants, at 30 µM
# R275C/beta1 = experiment: as above; conditions: U2OS BacMam BK variants, at 30 µM
# R275C/beta2Delta = experiment: as above; conditions: U2OS BacMam BK variants, at 30 µM
# NAD(+) hydrolase SARM1 (Homo sapiens), sequence (Q6SZW1 whole entry, looked up): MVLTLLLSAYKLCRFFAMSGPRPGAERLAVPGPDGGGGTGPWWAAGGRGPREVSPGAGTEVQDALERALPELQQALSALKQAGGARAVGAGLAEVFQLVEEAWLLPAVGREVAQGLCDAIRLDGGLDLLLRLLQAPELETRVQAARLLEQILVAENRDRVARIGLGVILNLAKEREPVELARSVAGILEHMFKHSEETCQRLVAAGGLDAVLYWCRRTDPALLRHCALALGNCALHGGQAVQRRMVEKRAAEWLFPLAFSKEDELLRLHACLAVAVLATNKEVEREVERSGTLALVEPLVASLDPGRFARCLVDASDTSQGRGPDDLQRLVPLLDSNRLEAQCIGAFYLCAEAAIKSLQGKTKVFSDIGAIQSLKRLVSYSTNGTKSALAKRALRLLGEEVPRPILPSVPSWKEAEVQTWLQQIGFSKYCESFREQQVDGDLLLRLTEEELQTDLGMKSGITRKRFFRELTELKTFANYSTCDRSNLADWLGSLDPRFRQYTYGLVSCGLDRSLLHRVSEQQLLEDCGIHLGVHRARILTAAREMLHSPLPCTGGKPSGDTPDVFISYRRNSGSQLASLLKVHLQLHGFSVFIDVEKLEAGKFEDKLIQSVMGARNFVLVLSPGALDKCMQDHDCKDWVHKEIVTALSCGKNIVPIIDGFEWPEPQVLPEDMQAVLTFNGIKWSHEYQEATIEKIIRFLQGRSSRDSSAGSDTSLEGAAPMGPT
# Calcium-activated potassium channel subunit alpha-1 (Homo sapiens) + Leucine-rich repeat-containing protein 26 (Homo sapiens), sequence (Q2I0M4 whole entry, looked up, one chain of several): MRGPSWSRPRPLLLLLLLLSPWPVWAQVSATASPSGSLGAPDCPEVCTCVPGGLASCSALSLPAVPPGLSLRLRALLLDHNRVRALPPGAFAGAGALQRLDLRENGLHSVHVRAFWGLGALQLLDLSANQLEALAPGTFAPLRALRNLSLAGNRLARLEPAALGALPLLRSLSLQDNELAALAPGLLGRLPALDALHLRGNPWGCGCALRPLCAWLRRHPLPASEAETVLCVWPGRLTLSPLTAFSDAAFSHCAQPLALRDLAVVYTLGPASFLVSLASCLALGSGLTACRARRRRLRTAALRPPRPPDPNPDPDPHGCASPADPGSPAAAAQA
smiles,measurement,setting,value
CC(C)n1c(/C=C/[C@@H](O)C[C@@H](O)CC(=O)O)c(-c2ccc(F)cc2)c2ccccc21,parasite load remaining,[1],164% (inactive) and 130% (inactive)
same,viability,[1],82.3% and 114%
same,fluorescence ratio,[2],1.05 (inactive)
same,inhibition,[3],-2.27% (inactive)
same,inhibition,[4],2.57% (inactive)
same,fluorescence ratio,[5],1.03 (inactive)
same,mean signal,[6],243 (inactive)
same,red/green cell ratio (normalised),"[7]; actives lie on both sides, counts scaled to control wells, 1 = unselective",0.7 (inactive)
same,normalised cell number,[7]; measured here: epithelial PC-3E GFP cell survival,0.75
same,normalised cell number,[7]; measured here: mesenchymal TEM4-18 mCherry cell survival,0.53
same,fold change,"[8]; stronger effect = lower value, cell number ratio, induced over uninduced",1.1 (inactive) and 1.08 (inactive)
same,fold change,[8]; measured here: relative caspase fold change +Dox/-Dox,0.844 and 2.14
same,cell count,"[8]; measured here: total cells with miR-34 induction, stronger effect = lower value",1760 and 2100
same,cell count,[8]; measured here: total cells without miR-34 induction,1610 and 1940
same,z-score,"[9]; MELAS cybrid survival, CellTiter-Glo 48 h, stronger effect = higher value",-1.26 (inactive)
same,z-score,"[9]; Rieske KO mouse fibroblast survival, CellTiter-Glo 72 h",-0.983
same,viability,"[10]; at 0.000305 µM, OCI-C5x cells, with rucaparib 10 µM, 100% = cells with rucaparib alone",102% (inactive)
same,viability,"[10]; at 0.000305 µM, OCI-C5x cells, without rucaparib",102% (inactive)
same,viability,"[10]; at 0.000305 µM, OCI-P5x cells, with rucaparib 20 µM, 100% = cells with rucaparib alone",86.5% (active)
same,viability,"[10]; at 0.000305 µM, OCI-P5x cells, without rucaparib",89.2% (active)
same,viability,"[10]; at 0.00122 µM, OCI-C5x cells, with rucaparib 10 µM, 100% = cells with rucaparib alone",102% (inactive)
same,viability,"[10]; at 0.00122 µM, OCI-C5x cells, without rucaparib",109% (inactive)
same,viability,"[10]; at 0.00122 µM, OCI-P5x cells, with rucaparib 20 µM, 100% = cells with rucaparib alone",89.7% (active)
same,viability,"[10]; at 0.00122 µM, OCI-P5x cells, without rucaparib",88.8% (active)
same,viability,"[10]; at 0.00488 µM, OCI-C5x cells, with rucaparib 10 µM, 100% = cells with rucaparib alone",92% (active)
same,viability,"[10]; at 0.00488 µM, OCI-C5x cells, without rucaparib",96.6% (active)
same,viability,"[10]; at 0.00488 µM, OCI-P5x cells, with rucaparib 20 µM, 100% = cells with rucaparib alone",82.4% (active)
same,viability,"[10]; at 0.00488 µM, OCI-P5x cells, without rucaparib",87.2% (active)
same,viability,"[10]; at 0.0195 µM, OCI-C5x cells, with rucaparib 10 µM, 100% = cells with rucaparib alone",73.9% (active)
same,viability,"[10]; at 0.0195 µM, OCI-C5x cells, without rucaparib",71.3% (active)
same,viability,"[10]; at 0.0195 µM, OCI-P5x cells, with rucaparib 20 µM, 100% = cells with rucaparib alone",44.2% (active)
same,viability,"[10]; at 0.0195 µM, OCI-P5x cells, without rucaparib",53.6% (active)
same,viability,"[10]; at 0.0781 µM, OCI-C5x cells, with rucaparib 10 µM, 100% = cells with rucaparib alone",50.9% (active)
same,viability,"[10]; at 0.0781 µM, OCI-C5x cells, without rucaparib",54.7% (active)
same,viability,"[10]; at 0.0781 µM, OCI-P5x cells, with rucaparib 20 µM, 100% = cells with rucaparib alone",21.8% (active)
same,viability,"[10]; at 0.0781 µM, OCI-P5x cells, without rucaparib",31% (active)
same,viability,"[10]; at 0.313 µM, OCI-C5x cells, with rucaparib 10 µM, 100% = cells with rucaparib alone",32.6% (active)
same,viability,"[10]; at 0.313 µM, OCI-C5x cells, without rucaparib",33.3% (active)
same,viability,"[10]; at 0.313 µM, OCI-P5x cells, with rucaparib 20 µM, 100% = cells with rucaparib alone",8.26% (active)
same,viability,"[10]; at 0.313 µM, OCI-P5x cells, without rucaparib",10.2% (active)
same,viability,"[10]; at 1.25 µM, OCI-C5x cells, with rucaparib 10 µM, 100% = cells with rucaparib alone",20.2% (active)
same,viability,"[10]; at 1.25 µM, OCI-C5x cells, without rucaparib",22.5% (active)
same,viability,"[10]; at 1.25 µM, OCI-P5x cells, with rucaparib 20 µM, 100% = cells with rucaparib alone",5.66% (active)
same,viability,"[10]; at 1.25 µM, OCI-P5x cells, without rucaparib",4.09% (active)
same,viability,"[10]; at 5 µM, OCI-C5x cells, with rucaparib 10 µM, 100% = cells with rucaparib alone",7.97% (active)
same,viability,"[10]; at 5 µM, OCI-C5x cells, without rucaparib",7.19% (active)
same,viability,"[10]; at 5 µM, OCI-P5x cells, with rucaparib 20 µM, 100% = cells with rucaparib alone",5.66% (active)
same,viability,"[10]; at 5 µM, OCI-P5x cells, without rucaparib",4.42% (active)
same,remaining NAD,[11],10 nM (inactive)
same,z-score,[12],-0.215 (inactive) and -1.78 (inactive)
same,log fold change Tl+ flux,F380Y,0.0848 (inactive)
same,log fold change Tl+ flux,F380Y/beta2Delta,0.0465 (inactive)
same,log fold change Tl+ flux,[13],0.11 (active)
same,log fold change Tl+ flux,R275C,-0.0365 (inactive)
same,log fold change Tl+ flux,R275C/beta1,0.145 (active)
same,log fold change Tl+ flux,R275C/beta2Delta,0.135 (active)
